Structures are written as SMILES. The source made the active and inactive calls. Rule for the calls: active = hit-call score of the fitted dose curve at least 0.9, where 1 is the maximum; inactive = score below 0.9.

A short description of assay [1]: ATG_E_Box_CIS: Attagene CIS-FACTORIAL HepG2 Assay for human Enhancer Box (E-box) (AID 2282936). To be noted: HepG2 E-box cis-reporter transcription, actives raise or lower the signal. The gist of the method:
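Fluorescent reporter fragments separated by capillary electrophoresis gave the signal; mRNA came from HepG2 cells transfected with cis-element reporters and treated 24 h. Curves fitted bidirectionally relative to DMSO controls.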

A short description of assay [2]: ATG_M_61_CIS: Attagene CIS-FACTORIAL HepG2 Assay for M61 Transcription Factor (Internal Marker) (AID 2282937). To be noted: HepG2 Attagene CIS-FACTORIAL M61 internal marker reporter; actives raise or lower the signal. The method, boiled down:
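Readout is reporter mRNA by RT-PCR, fluorescent primer extension and capillary electrophoresis, with gain or loss fitted relative to DMSO. Transfected HepG2 cells carrying endogenous-TF-driven cis reporters were exposed to chemicals for 24 hours.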

The nature of assay [3]: ATG_EGR_CIS: Attagene CIS-FACTORIAL HepG2 Assay for human Early Growth Response 1 (EGR1) (AID 2282938). To be noted: HepG2 Attagene CIS-FACTORIAL EGR reporter mRNA; actives raise or lower the signal. The method, boiled down: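 After 24 h compound exposure, RNA from reporter-transfected HepG2 cells was reverse-transcribed, PCR-amplified, fluorescently labelled and resolved by capillary electrophoresis. EGR1 reporter transcript changes, up or down, were fitted against DMSO, reflecting endogenous transcription-factor activity.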

Assay [4] is described as follows: ATG_M_19_CIS: Attagene CIS-FACTORIAL HepG2 Assay for M19 Transcription Factor (Internal Marker) (AID 2282939). To be noted: HepG2 Attagene CIS-FACTORIAL M19 internal marker reporter; actives raise or lower the signal. The gist of the method:
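HepG2, MRTU transient transfection, 24 h dosing. Total RNA → RT-PCR → 6-FAM primer extension → HpaI digest → CE fluorescence. Bidirectional curve fit, DMSO negative control.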

Assay [5] can be described thus: ATG_Ets_CIS: Attagene CIS-FACTORIAL HepG2 Assay for human Erythroblast Transformation Specific (ETS) (AID 2282941). To be noted: HepG2 ETS cis-reporter transcription, actives raise or lower the signal. The method, boiled down: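 Bidirectional fit versus DMSO of reporter mRNA signal, detected by RT-PCR and capillary electrophoresis in HepG2 cells transiently transfected with cis-element reporters and dosed 24 h.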

Assay [6] concerns the target Hepatocyte nuclear factor 3-beta (Homo sapiens) (UniProt Q9Y261). Description: ATG_FoxA2_CIS: Attagene CIS-FACTORIAL HepG2 Assay for human Forkhead box A2 (FOXA2) (AID 2282942). The following applies: HepG2 cis-reporter transcription factor activity, 24 h; actives raise or lower the signal. The gist of the method: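 Endogenous transcription factor activity is captured via cis-element-driven reporter transcripts in transfected HepG2. Total RNA taken at 24 h post-dosing; labelled RT-PCR products resolved by capillary electrophoresis. Gain or loss fitted versus DMSO.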

Assay [7] can be described thus: ATG_FoxO_CIS: Attagene CIS-FACTORIAL HepG2 Assay for human Forkhead box O (FoxO) (AID 2282943). To be noted: HepG2 Attagene cis-reporter, FoxO element, mRNA; actives raise or lower the signal. The method, boiled down:
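HepG2, transient MRTU transfection (cis element, endogenous TFs). Dose 24 h. TriZol RNA → oligo(dT) RT → PCR → 6-FAM primer extension → HpaI cut → CE. Gain/loss vs DMSO.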

Assay [8] can be described thus: ATG_GATA_CIS: Attagene CIS-FACTORIAL HepG2 Assay for human GATA Binding Protein (AID 2282944). To be noted: HepG2 GATA cis-element reporter, Attagene multiplex mRNA; actives raise or lower the signal. The gist of the method:
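Cells: HepG2, transiently transfected with cis-regulated reporter transcription units. Exposure: 24 h. Detection: RT-PCR plus capillary electrophoresis of FAM-labeled fragments. Analysis: bidirectional, DMSO as baseline.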

A short description of assay [9]: ATG_GLI_CIS: Attagene CIS-FACTORIAL HepG2 Assay for human Zinc Finger Protein GLI1 (AID 2282945). To be noted: HepG2, Attagene cis-factorial reporter mRNA, GLI element; actives raise or lower the signal. The gist of the method:
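Bidirectional curve fits relative to DMSO, using reporter mRNA levels from RT-PCR plus capillary electrophoresis. Cells were HepG2 transiently carrying cis-regulated reporter constructs, harvested 24 h after dosing.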

Assay [10] in a line: ATG_ISRE_CIS: Attagene CIS-FACTORIAL HepG2 Assay for human Interferon Regulatory Factor 1 (IRF1) binding to an Interferon-Stimulated Response Element (ISRE) (AID 2282948). The following applies: HepG2 ISRE cis-reporter (Attagene), mRNA transcription readout; actives raise or lower the signal. The gist of the method: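 Uses HepG2 liver cells transfected with cis-regulated reporters and measures mRNA 24 h post-dosing through RT-PCR, primer-extension labelling and capillary electrophoresis, with DMSO as negative control.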

Assay [11] is described as follows: ATG_M_32_CIS: Attagene CIS-FACTORIAL HepG2 Assay for M32 Transcription Factor (Internal Marker) (AID 2282949).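 Note: background control marker of the multiplexed CIS panel rather than a real target.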 The following applies: HepG2 Attagene cis-factorial M32 reporter, mRNA; actives raise or lower the signal. The method, boiled down:
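Using DMSO as baseline, bidirectional curve fits were applied to reporter mRNA signals. These came from transiently transfected HepG2 cells exposed for 24 h, with RNA analysed by RT-PCR, FAM primer extension, HpaI digestion and CE.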

Assay [12] addresses Hypoxia-inducible factor 1-alpha (Homo sapiens) (UniProt Q16665). Nature of the assay: ATG_HIF1a_CIS: Attagene CIS-FACTORIAL HepG2 Assay for human Hypoxia Inducible Factor 1 (HIF1A) (AID 2282951). To be noted: HepG2 Attagene cis-factorial HIF1a reporter transcription; actives raise or lower the signal. The method, boiled down: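 Activity is fitted in both directions relative to DMSO. Reporter transcripts are read by RT-PCR, fluorescent primer extension and capillary electrophoresis after 24 h chemical treatment. The cells are HepG2 carrying transiently transfected cis-element-driven reporter units responding to endogenous factors.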

Assay [13] addresses Hepatocyte nuclear factor 6 (Homo sapiens) (UniProt Q9UBC0). Description: ATG_HNF6_CIS: Attagene CIS-FACTORIAL HepG2 Assay for human Hepatocyte Nuclear Factor 6 (HNF6) (AID 2282952). To be noted: HepG2 Attagene cis-factorial HNF6 reporter transcription; actives raise or lower the signal. The method, boiled down: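 Twenty-four-hour chemical treatment of reporter-transfected HepG2 cells precedes RNA isolation, DNase-treated reverse transcription and PCR of reporter sequences. Labelled fragments are sized by capillary electrophoresis and fitted bidirectionally versus DMSO.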

The target in assay [14] is Heat shock factor protein 1 (Homo sapiens) (UniProt Q00613). Nature of the assay: ATG_HSE_CIS: Attagene CIS-FACTORIAL HepG2 Assay for human Heat Shock Transcription Factor 1 (HSE) (AID 2282953). To be noted: HepG2 HSE cis-reporter, Attagene RNA transcription; actives raise or lower the signal. The method, boiled down: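 Reporter mRNA induction in HepG2 is measured 24 h after dosing, using transiently transfected multiplexed cis-regulated reporter units. Signal comes from capillary electrophoresis of labelled RT-PCR products, with DMSO as negative control.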

A short description of assay [15]: ATG_MRE_CIS: Attagene CIS-FACTORIAL HepG2 Assay for human Metal Responsive Element (MRE) (AID 2282954). To be noted: HepG2 MRE cis-reporter transcription, Attagene multiplex; actives raise or lower the signal. The method, boiled down:
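Multiplexed cis-reporter assay in human HepG2 liver cells, 24 h incubation with test chemical. Reporter transcripts measured by RT-PCR and capillary electrophoresis; values from bidirectional curve fitting versus DMSO.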

Assay [16] is described as follows: ATG_PBREM_CIS: Attagene CIS-FACTORIAL HepG2 Assay for human Phenobarbital-responsive Enhancer Module (PBREM) (AID 2282955). The following applies: HepG2 PBREM cis-reporter, Attagene multiplexed transcription; actives raise or lower the signal. The method, boiled down: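 Endogenous transcription factor activity was read from reporter transcripts in transiently transfected human HepG2 liver cells after 24 h dosing. RT-PCR products were fluorescently labelled, HpaI-cut and sized by capillary electrophoresis; activity fitted bidirectionally against DMSO baseline.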

In assay [17] the target is Bile acid receptor (Homo sapiens) (UniProt Q96RI1). Nature of the assay: ATG_IR1_CIS: Attagene CIS-FACTORIAL HepG2 Assay for human Nuclear Receptor Subfamily 1 Group H Member 4 (NR1H4), IR1 submotif (AID 2282946). The following applies: IR1 reporter transcription, actives raise or lower the signal. The gist of the method:
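HepG2 cells transiently transfected with multiplexed cis-element reporter units read endogenous transcription factor activity. After 24 h compound exposure, reporter mRNA was quantified by RT-PCR, fluorescent labelling, HpaI digestion and capillary electrophoresis; bidirectional fitting versus DMSO baseline.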

The nature of assay [18]: ATG_M_06_CIS: Attagene CIS-FACTORIAL HepG2 Assay for M06 Transcription Factor (Internal Marker) (AID 2282950). To be noted: HepG2 Attagene CIS-FACTORIAL M06 internal marker reporter; actives raise or lower the signal. The method, boiled down:
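Measured 24 h post-dosing in transiently transfected HepG2 cells, this internal-marker endpoint reports reporter mRNA via RT-PCR with fluorescent primer extension and capillary electrophoresis. DMSO served as negative control and baseline for bidirectional fitting.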

The nature of assay [19]: ATG_ERE_CIS: Attagene CIS-FACTORIAL HepG2 Assay for Estrogen Response Element (ERE) (AID 2282940). To be noted: HepG2 ERE cis-reporter, Attagene RNA transcript; actives raise or lower the signal. The method, boiled down:
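After a 24 h chemical treatment, RNA from reporter-transfected HepG2 cells is reverse-transcribed, PCR-amplified and fluorescently labelled. Fragments separated by capillary electrophoresis give reporter signal; DMSO serves as negative control.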

Assay [20] can be described thus: ATG_GRE_CIS: Attagene CIS-FACTORIAL HepG2 Assay for human Glucocorticoid Response Elements (GRE) (AID 2282947). The following applies: HepG2 GRE cis-reporter, Attagene multiplex mRNA; actives raise or lower the signal. The gist of the method: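 Multiplexed cis-reporter mRNA induction, HepG2, 24 h post-dose. RT-PCR, FAM-labelled, HpaI-digested amplicons by CE. Bidirectional fit vs DMSO.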

Hepatocyte nuclear factor 3-beta (Homo sapiens), sequence (Q9Y261 whole entry, looked up): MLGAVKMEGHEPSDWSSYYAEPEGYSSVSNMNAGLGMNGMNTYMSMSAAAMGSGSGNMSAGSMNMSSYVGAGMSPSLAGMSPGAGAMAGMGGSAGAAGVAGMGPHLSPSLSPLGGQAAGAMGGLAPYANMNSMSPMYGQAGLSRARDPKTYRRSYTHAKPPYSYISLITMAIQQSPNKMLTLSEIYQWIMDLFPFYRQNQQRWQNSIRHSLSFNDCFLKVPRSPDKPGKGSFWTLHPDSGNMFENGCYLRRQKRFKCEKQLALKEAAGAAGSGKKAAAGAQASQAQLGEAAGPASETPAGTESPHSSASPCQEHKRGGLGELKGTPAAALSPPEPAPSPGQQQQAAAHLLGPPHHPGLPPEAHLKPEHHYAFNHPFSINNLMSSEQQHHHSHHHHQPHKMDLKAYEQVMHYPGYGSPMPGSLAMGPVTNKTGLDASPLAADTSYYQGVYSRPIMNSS
Hypoxia-inducible factor 1-alpha (Homo sapiens), sequence (Q16665 whole entry, looked up): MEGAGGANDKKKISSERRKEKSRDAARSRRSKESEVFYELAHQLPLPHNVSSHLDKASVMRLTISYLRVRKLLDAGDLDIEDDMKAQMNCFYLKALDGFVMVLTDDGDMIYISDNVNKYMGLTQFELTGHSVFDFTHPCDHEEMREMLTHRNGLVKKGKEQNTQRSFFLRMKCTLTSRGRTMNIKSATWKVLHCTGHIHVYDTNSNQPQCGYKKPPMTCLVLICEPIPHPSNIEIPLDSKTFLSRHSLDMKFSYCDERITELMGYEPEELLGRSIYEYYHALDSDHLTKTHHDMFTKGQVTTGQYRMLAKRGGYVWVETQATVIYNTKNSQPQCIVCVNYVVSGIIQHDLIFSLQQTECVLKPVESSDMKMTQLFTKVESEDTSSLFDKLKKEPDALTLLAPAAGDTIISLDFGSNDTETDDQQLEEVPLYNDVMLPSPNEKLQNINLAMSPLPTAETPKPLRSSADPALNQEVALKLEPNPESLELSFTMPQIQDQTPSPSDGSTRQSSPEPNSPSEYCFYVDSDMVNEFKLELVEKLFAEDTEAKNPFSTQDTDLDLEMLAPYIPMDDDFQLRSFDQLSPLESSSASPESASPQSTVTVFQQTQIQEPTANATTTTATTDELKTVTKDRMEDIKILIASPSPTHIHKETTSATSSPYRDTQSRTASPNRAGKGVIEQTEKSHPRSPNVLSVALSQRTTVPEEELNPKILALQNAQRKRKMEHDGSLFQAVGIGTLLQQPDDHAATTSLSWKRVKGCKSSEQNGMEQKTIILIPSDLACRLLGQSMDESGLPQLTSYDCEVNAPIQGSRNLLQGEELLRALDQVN
Hepatocyte nuclear factor 6 (Homo sapiens), sequence (Q9UBC0 whole entry, looked up, the tested form may be a part): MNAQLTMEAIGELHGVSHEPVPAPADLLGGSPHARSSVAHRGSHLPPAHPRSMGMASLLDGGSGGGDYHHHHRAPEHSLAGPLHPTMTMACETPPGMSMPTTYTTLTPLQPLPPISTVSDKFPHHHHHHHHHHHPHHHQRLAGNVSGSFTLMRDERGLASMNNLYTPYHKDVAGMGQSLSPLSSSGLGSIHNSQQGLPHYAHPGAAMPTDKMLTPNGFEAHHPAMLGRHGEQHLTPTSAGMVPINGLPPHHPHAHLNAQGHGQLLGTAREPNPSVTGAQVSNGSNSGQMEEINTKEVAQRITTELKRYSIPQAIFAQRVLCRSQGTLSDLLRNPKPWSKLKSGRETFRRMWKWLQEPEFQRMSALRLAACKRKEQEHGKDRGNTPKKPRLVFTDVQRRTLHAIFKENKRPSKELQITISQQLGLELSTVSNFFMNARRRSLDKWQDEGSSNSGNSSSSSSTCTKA
Bile acid receptor (Homo sapiens), sequence (Q96RI1 whole entry, looked up): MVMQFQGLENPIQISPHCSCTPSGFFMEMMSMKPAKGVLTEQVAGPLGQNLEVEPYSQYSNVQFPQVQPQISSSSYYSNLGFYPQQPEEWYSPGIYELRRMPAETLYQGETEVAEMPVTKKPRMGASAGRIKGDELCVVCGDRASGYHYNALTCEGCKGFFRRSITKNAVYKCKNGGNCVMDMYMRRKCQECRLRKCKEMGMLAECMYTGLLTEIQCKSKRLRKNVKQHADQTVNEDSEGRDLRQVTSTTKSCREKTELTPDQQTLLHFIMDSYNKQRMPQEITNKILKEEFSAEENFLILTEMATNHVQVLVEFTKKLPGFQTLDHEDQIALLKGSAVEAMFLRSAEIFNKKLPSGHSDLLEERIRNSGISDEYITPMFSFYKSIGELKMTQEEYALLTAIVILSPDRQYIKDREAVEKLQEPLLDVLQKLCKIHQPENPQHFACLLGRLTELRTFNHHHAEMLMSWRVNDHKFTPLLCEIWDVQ
Heat shock factor protein 1 (Homo sapiens), sequence (Q00613 whole entry, looked up): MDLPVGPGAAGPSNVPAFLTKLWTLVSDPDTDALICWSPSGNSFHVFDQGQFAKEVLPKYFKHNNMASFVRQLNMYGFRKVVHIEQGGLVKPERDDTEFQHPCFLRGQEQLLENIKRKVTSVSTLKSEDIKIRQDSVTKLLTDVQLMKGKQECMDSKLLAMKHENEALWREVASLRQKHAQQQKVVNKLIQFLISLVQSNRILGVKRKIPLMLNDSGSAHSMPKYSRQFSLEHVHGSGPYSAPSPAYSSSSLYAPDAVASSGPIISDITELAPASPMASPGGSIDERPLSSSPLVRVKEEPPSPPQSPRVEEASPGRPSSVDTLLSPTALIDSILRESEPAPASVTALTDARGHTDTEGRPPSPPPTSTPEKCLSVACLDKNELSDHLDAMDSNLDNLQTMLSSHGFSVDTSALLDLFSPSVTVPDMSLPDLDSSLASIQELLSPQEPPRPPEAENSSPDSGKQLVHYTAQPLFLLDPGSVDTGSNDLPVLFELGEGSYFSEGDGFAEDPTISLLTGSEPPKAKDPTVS

For `O=C(O)CC(O)C(=O)O` (stereo not given), the outcome in assay [1], in assay [2], in assay [3], in assay [4], in [5] and in [6] was inactive. The molecule was called inactive in [7], in assay [8], in assay [9], in assay [10], in assay [11] and in [12]. Moreover, the molecule was called inactive in assay [13], in assay [14], in assay [15] and in [16].
In the case of `CCOC(=O)CC(CC(=O)OCC)(OC(C)=O)C(=O)OCC`, the outcome in assay [1], in assay [2], in [3], in assay [4], in [5] and in [6] was inactive. Also, the molecule was classed as inactive in assay [7], in assay [8], in assay [9], in [17], in assay [11] and in assay [18]. The molecule was classed as inactive in assay [12], in assay [13], in assay [14], in [15] and in assay [16].
For `Cc1ccc(S(=O)(=O)O)cc1C`, the outcome in assay [1], in [2], in assay [3], in assay [19], in [5] and in [6] was inactive. Further, the molecule was called inactive in assay [7], in [8], in assay [9], in [20], in [10] and in assay [11]. For the same molecule, the outcome in assay [18], in assay [12], in [13], in assay [14], in assay [15] and in assay [16] was inactive.
On to `On1ccccc1=S`, for which the AC50 is 8.78 µM (active) in [1] and 26 µM (active) in assay [14]. In addition, the molecule was classed as inactive in assay [2], in [3], in assay [4], in [5], in [6] and in [7]. In addition, the outcome in [8], in assay [9], in assay [20], in [11], in [18] and in assay [12] was inactive. The call in assay [13], in assay [15] and in [16] was inactive.
With `COc1cccc(-c2ccc(/C=C\CN3CCCCCC3)cc2Cl)c1`, the result in [1], in assay [2], in assay [3], in assay [19], in assay [5] and in assay [6] was inactive. Moreover, the molecule was classed as inactive in assay [7], in assay [8], in assay [9], in assay [17], in assay [20] and in assay [10]. Moreover, the molecule was called inactive in assay [11], in assay [12], in [13], in [14], in assay [15] and in assay [16].
As to `Nc1nc2ncc(CNc3ccc(C(=O)N[C@@H](CCC(=O)O)C(=O)O)cc3)nc2c(=O)[nH]1`, the outcome in assay [1], in assay [2], in assay [3], in [4], in assay [5] and in assay [6] was inactive. The outcome in assay [7], in assay [8], in [9], in assay [20], in assay [11] and in assay [13] was inactive. The call in assay [14], in assay [15] and in assay [16] was inactive.
As for `COC(=O)c1c(Cl)c(Cl)c(C(=O)OC)c(Cl)c1Cl`, the outcome in [1], in assay [2], in [3], in [19], in assay [5] and in assay [6] was inactive. The outcome in assay [7], in assay [8], in assay [9], in [17], in [20] and in assay [10] was inactive. The molecule was called inactive in assay [11], in [18], in assay [12], in [13], in assay [14] and in assay [15]. The outcome in assay [16] was inactive.

The record behind these values is PubChem BioAssay (EPA / NIEHS).
